Measurements from the supplement of paper PMC12636033.
± gives the standard deviation of the averaged measurements. In all, about 33,000 sequences were measured (“E-score (rank enrichment, -0.5 to 0.5)”: median about -0.0043, highest 2% from about 0.24 on). This excerpt belongs to a sample that is enriched for the highest values.

tested on: 2Sp-muMax20 (muMax20 with two 2,6-bis(methyl)pyridine Cys staples); test: PBM 8-mer E-score (E-score (rank enrichment, -0.5 to 0.5)); higher = stronger preferential binding
Procedure: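 Protein binding microarray (universal PBM chip covering all 10-mers in fixed probe flanks) with chemically synthesized human Max(13-93) bHLH-LZ analogs (not full-length Max) bearing noncanonical residues (hArg, Tha, Aib, Nle at 65) and aromatic Cys staples. Read-out per 8-mer (and its reverse complement): E-score (rank-based enrichment, -0.5 to 0.5) and Z-score of median probe intensity.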

Sequence | PBM 8-mer E-score
ACGATGAT | 0.0729 ± 0.0089
GAAAGGCC | -0.146 ± 0.053
ATAAGGTC | 0.238 ± 0.051
ATCATGTC | 0.25 ± 0.02
ATAACAAT | 0.244 ± 0.022
GCTTGTCA | -0.15 ± 0.028
AATATTGG | 0.0895 ± 0.038
GGTGATCA | 0.0137 ± 0.0046
GGGGTGAC | 0.0455 ± 0.096
AGAAATCT | 0.0669 ± 0.11
ACCAATAC | 0.139 ± 0.021
ACAGAGAA | 0.129 ± 0.14
AACTATAA | 0.199 ± 0.015
ATATCCTC | 0.265 ± 0.056
CAAATCAA | 0.237 ± 0.0084
AATTAATT | 0.242 ± 0.031
GAAAATGC | 0.127 ± 0.028
ATAACCAG | 0.0292 ± 0.0095
AGTAATAA | 0.0744 ± 0.038
ACGAACTC | -0.159 ± 0.021
TCGATTCA | 0.0577 ± 0.023
CAGCGAAA | -0.113 ± 0.0075
TACGTAAA | 0.183 ± 0.046
ATAGTATA | 0.11 ± 0.035
AAGATCTA | -0.063 ± 0.13

Sequence | PBM 8-mer E-score
ATCACATG | 0.305 ± 0.021
AATACAAC | 0.221 ± 0.053
CTAGTATA | 0.219 ± 0.023
TCGTACAA | 0.1 ± 0.042
CTTAACAA | 0.05 ± 0.067
CCAGCAGG | -0.054 ± 0.077
AACCTACT | -0.0133 ± 0.062
AACAATAA | 0.134 ± 0.036
ACTTTATG | 0.281 ± 0.065
GAAGGTCA | -0.106 ± 0.027
ACACGCGT | 0.272 ± 0.021
CGCTTAAA | 0.0219 ± 0.026
AGATGTGG | 0.0241 ± 0.00082
TGCATTAA | 0.285 ± 0.014
AAACAATT | 0.252 ± 0.046
CGCGTGCA | 0.263 ± 0.035
ACCATATA | 0.23 ± 0.082
ACATGTTC | 0.161 ± 0.04
GAATTGGC | 0.0412 ± 0.066
TCGTCCCA | 0.114 ± 0.012
ACATGTTG | 0.268 ± 0.089
GTGATACA | 0.0186 ± 0.033
AGTCATAG | 0.0709 ± 0.034
AGAACGGC | 0.0294 ± 0.038
CTTTAAAC | 0.0827 ± 0.097

Sequence | PBM 8-mer E-score
CTCGCTTC | -0.0128 ± 0.0032
CATGCGTA | 0.291 ± 0.02
AACGCGAC | 0.0983 ± 0.018
ATTCTACG | 0.228 ± 0.01
GCCATCAA | 0.193 ± 0.0031
AAGACAGG | -0.106 ± 0.025
GTCAATTA | 0.0735 ± 0.075
ACGGGATA | 0.146 ± 0.0045
ATATGGGC | 0.249 ± 0.04
CAGGATCC | 0.0142 ± 0.1
GCGCGCGA | 0.149 ± 0.071
AGACATAT | 0.249 ± 0.0045
AGCGCGCC | 0.123 ± 0.087
ATCATATA | 0.254 ± 0.041
ATTACAGA | -0.0244 ± 0.14
ACTGCTTC | -0.0855 ± 0.012
TAGCGGCA | -0.00468 ± 0.025
ACGTGTGA | 0.113 ± 0.061
AATTATCC | 0.0373 ± 0.0027
CCAATGGG | -0.162 ± 0.09
AATTCCGA | -0.0265 ± 0.07
CCGTGACG | -0.127 ± 0.12
CCATCGAC | -0.131 ± 0.028
CTAAAAGC | -0.0267 ± 0.036
AGAAACAA | 0.23 ± 0.034

Sequence | PBM 8-mer E-score
GAGCTTCC | -0.0166 ± 0.072
CGCAACCA | 0.0737 ± 0.021
ATACATAC | 0.0484 ± 0.023
ACGTGTGG | 0.156 ± 0.026
ATTCGAGC | -0.0718 ± 0.14
ATACAGCA | 0.2373 ± 0.0021
AATCACGA | -0.0412 ± 0.011
CGAAGGAA | -0.209 ± 0.023
CCGCATCG | -0.258 ± 0.046
ACTCCTAG | -0.146 ± 0.087
AACACACT | 0.249 ± 0.0053
ACGCATGC | 0.277 ± 0.06
AGCGTAAC | 0.041 ± 0.14
TACAAAAA | 0.26 ± 0.052
CCGTGTTA | 0.0643 ± 0.04
GGTCTCAC | 0.0156 ± 0.0022
GATGTATA | 0.107 ± 0.023
ATATTTCC | 0.0705 ± 0.11
CTACAAGC | -0.0442 ± 0.059
ACCCCAAT | 0.248 ± 0.017
AAACTTGC | 0.267 ± 0.039
ACAGCCAC | -0.0111 ± 0.073
ATCCTCGG | -0.136 ± 0.022
AAGGGGCG | -0.00545 ± 0.089
ACATTTTA | 0.232 ± 0.019

Sequence | PBM 8-mer E-score
GGCCCCAC | 0.0799 ± 0.062
TTACTGAA | 0.0517 ± 0.035
CAGCCCCA | 0.196 ± 0.033
CGATATAA | 0.24 ± 0.0019
GAAAGATA | 0.0861 ± 0.022
ACAAGTAG | 0.00901 ± 0.018
GAATGCTA | -0.14 ± 0.023
AATATGGT | 0.0878 ± 0.052
GCACGCGA | 0.0689 ± 0.0054
AATGTACA | 0.0795 ± 0.02
AAAAATCG | -0.00934 ± 0.012
CATGTACA | 0.143 ± 0.1
CATATAAC | 0.228 ± 0.076
AACACACG | 0.0266 ± 0.031
ACCGCCCT | -0.0858 ± 0.06
ACCAGGTA | -0.11 ± 0.012
ATAATATG | 0.185 ± 0.062
CTGATGTA | -0.072 ± 0.074
CGGTGGGA | -0.0291 ± 0.0059
AGTAATGG | 0.122 ± 0.043
ATACGTGA | -0.0748 ± 0.062
GACGTGAC | 0.0337 ± 0.019
AGCGATGC | -0.00497 ± 0.044
AACGAGCC | -0.0314 ± 0.029
CTACCGGA | -0.147 ± 0.0082

Sequence | PBM 8-mer E-score
CAGTGGAG | 0.0231 ± 0.066
GCCCCATA | 0.29 ± 0.019
CGGTGGAA | -0.19 ± 0.09
CGAATGCC | -0.0493 ± 0.096
AATGGATG | -0.124 ± 0.015
CATGGCTC | 0.0571 ± 0.018
CTATGTGC | 0.13 ± 0.017
AAAATGAG | 0.267 ± 0.012
AGTAGGGC | 0.0658 ± 0.099
CCACTTTC | 0.123 ± 0.028
TGGGCCAA | -0.0226 ± 0.046
CGGATAAC | -0.215 ± 0.003
ATTGAAGA | 0.237 ± 0.023
CTACGACA | -0.0631 ± 0.043
CATCCAAC | 0.124 ± 0.056
CGCCTATC | 0.0914 ± 0.054
CCATAGTA | 0.144 ± 0.0076
ACATAGCA | 0.236 ± 0.05
ATATAATG | 0.235 ± 0.0039
CTGTAATC | 0.0629 ± 0.045
CTGCCCAA | -0.0288 ± 0.022
ACGTGTGC | 0.238 ± 0.029
CACTGACA | -0.147 ± 0.062
ATATATGC | 0.251 ± 0.052
GAGGCCGC | -0.291 ± 0.046

Sequence | PBM 8-mer E-score
GAATCATC | -0.0799 ± 0.064
ACACGCGC | 0.118 ± 0.046
ATCAATTA | 0.28 ± 0.041
TTAAATAA | 0.171 ± 0.051
GCGGCAGA | -0.228 ± 0.049
ATACCATA | 0.249 ± 0.041
CCCCTTCA | 0.248 ± 0.1
ATCATGAA | 0.144 ± 0.037
AGTAATAC | -0.0935 ± 0.039
AATCTGAT | 0.057 ± 0.016
AAATTGAA | 0.24 ± 0.083
ACCCTATA | -0.0592 ± 0.015
ATCGATAA | 0.00019 ± 0.013
GAGACCCA | -0.1 ± 0.07
GCTGCTGA | -0.206 ± 0.048
CTCATGTC | -0.0319 ± 0.027
TAACCTCA | -0.00886 ± 0.051
CGCAAATC | -0.0745 ± 0.17
ACGTGGCT | 0.238 ± 0.019
ATGTGAAA | 0.319 ± 0.026
ACGGGTGC | -0.0393 ± 0.032
CCAAGAGC | -0.0397 ± 0.036
AGAACGGA | -0.258 ± 0.028
